A short description of experiment [1]: rapamycin-like changes in RPL19A-GFP expression – cell-based, S. cerevisiae, multiplex flow cytometry, primary screen (AID 1862; in the data active = percent of DMSO control GFP below about 86%;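 also: lower values mimic rapamycin by blocking the RPL19A rise seen in DMSO cells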). The settings on record: S. cerevisiae RPL19A-GFP strain, flow cytometry fluorescence, 3 h; at 10 µM; stronger effect = lower value. On the technique in general: In flow cytometry, cells or beads pass a laser one at a time.
Experiment [2] is described as follows: TOR pathway GLN3 branch reporter MEP2-GFP changes – S. cerevisiae, multiplex flow cytometry, primary screen (AID 1867;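 active = GFP response, as percent of the DMSO control, above the screen-wide mean plus 3 SD, about 139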;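 also: median GFP channel fluorescence of barcode-gated MEP2-GFP cells measured by flow cytometry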). Conditions: S. cerevisiae MEP2-GFP strain, 3 h, at 10 µM, stronger effect = higher value, 100% means same as DMSO wells.
The nature of experiment [3]: TOR pathway RTG branch CIT2 reporter changes – S. cerevisiae, GFP fusion, multiplex flow cytometry, primary screen (AID 1870;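 active = percent response above a set limit, the screen-wide mean plus 3 SD, cut at about 130% in these data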;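 also: barcoded CIT2-GFP strain pooled with four other GFP strains with rapamycin as positive control; median GFP fluorescence per well over plate mean of DMSO wells so 100% = DMSO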). Conditions: S. cerevisiae CIT2-GFP expression, 3 h, at 10 µM, stronger effect = higher value.
The nature of experiment [4]: TOR pathway LAP4-GFP level changes – S. cerevisiae, multiplex flow cytometry, primary screen (AID 1873;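 active = GFP signal, as percent of the solvent control, above the screen mean plus 3 SD, about 149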). The settings on record: S. cerevisiae LAP4-GFP expression, 3 h, at 10 µM, stronger effect = higher value.
The nature of experiment [5]: yeast AGP1-GFP level changes, GLN3 branch – cell-based, multiplex flow cytometry, S. cerevisiae, primary screen (AID 1887;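 active = GFP signal above the screen-wide mean plus 3 SD, that is over about 124.5% of the solvent control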;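 also: AGP1-GFP fusion strain of S. cerevisiae within a five-strain barcoded multiplex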). The settings on record: 3 h, at 10 µM, stronger effect = higher value.
Experiment [6] is described as follows: reduced mouse 2C T cell binding to pMHC/ICAM-1 vesicles – MLPCN validation set, flow cytometry, LFA-1/ICAM-1 modulator project, pilot screen (AID 2523;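 active = response below a set limit, under 55% cells CD8-positive and vesicle-bound, and CD8 cells' 90th-percentile brightness under 279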;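 as to vesicle binding response: mean PE anti-B7-1 fluorescence of CD8+ cells relative to row control; 100% = QL9-loaded vesicles with DMSO vehicle in the same plate row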). The settings on record: 2C mouse CD8+ T cells, at 7 µM, stronger effect = lower value; double positive events: measured here: CD8+/vesicle+ event percentage.
For experiment [7], the target named is Integrin beta-1 (Homo sapiens) + Integrin alpha-4 (Homo sapiens) (UniProt P13612+P05556). The experiment can be described thus: alpha4beta1 integrin LIBS antibody binding reduction – U937 cells, HUTS-21 mAb, flow cytometry, validation set, VLA-4 allosteric modulator project, pilot screen (AID 2674).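 Also: antibody binding induced by the VLA-4 ligand LDV present at three times its Kd; 0% = LDV ligand with antibody and no compound and 100% = antibody without LDV.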 The settings on record: HUTS-21 LIBS mAb binding, at 6.7 µM, stronger effect = higher value, binding induced by LDV ligand.

Experiment [8] in a line: calorie-restriction mimetic ROS inhibitors, yeast – validation compound set, pilot screen (AID 2706;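 active = superoxide response below 65% of plate, a cut near 3 SD across the whole screen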;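 also: yeast exposed to compound for one week at 30 degrees C before staining; 100% = mean of all compound wells on the same plate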). The settings on record: S. cerevisiae aging, superoxide DHE fluorescence; at 10 µM, stronger effect = lower value.
Experiment [9] concerns the target Beta-adrenergic receptor kinase 1 (Homo sapiens) (UniProt P25098). Nature of the experiment: GRK2 binders displacing RNA aptamer, biochemical, validation, human GRK2, bead flow cytometry (AID 488806;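 active = aptamer binding inhibition above 30%, about 3 SD of noise from non-fluorescent compounds; inactive = inhibition at or below 30%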). The settings on record: bead-bound GRK2, FAM-aptamer displacement, at 10 µM, stronger effect = higher value.
Experiment [10] concerns the target AP-2 complex subunit beta (Homo sapiens) (UniProt P63010). The experiment can be described thus: beta-arrestin/AP2 interaction blockers – biochemical, validation set, GST-AP2 beads, flow cytometry, pilot screen (AID 504541;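 active = inhibition above 54%, about 3 SD of non-fluorescent compounds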;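 also: AP2 carries R879A mutation and is captured from E. coli lysate; bead-bound FITC arrestin peptide fluorescence measuring arrestin peptide binding to AP2; 0% = DMSO wells and 100% = excess unlabeled arrestin peptide control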). The settings on record: FITC arrestin peptide, at 10 µM, stronger effect = higher value, AP2 beta2 appendage fragment, R879A mutant.
A short description of experiment [11]: cytosolic pH regulators acting via V-ATPase – S. cerevisiae, pHLuorin, HTS validation (AID 504600; in the data active = response above about 15%;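 also: plate controls were DMSO for no effect and reference compound for full effect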). Conditions: V-ATPase proton transport, at 10 µM, stronger effect = higher value.
In experiment [12] the test system is anti-desmoglein-3 scFv antibody binding to human DSG3. Nature of the experiment: blockers of pathogenic pemphigus antibody–desmoglein-3 binding – biochemical, validation compound set, bead-based, flow cytometry, pilot screen (AID 588368;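 active = binding below the plate cutoff, the plate median minus 3 SD, with a reading above zero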;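 also: signal is the median channel fluorescence of bead-bound GFP antibody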). The settings on record: Protein G beads, DSG3-Fc, scFv-GFP binding, at 10 µM, stronger effect = lower value.
The nature of experiment [13]: Nile Red efflux blockade in pump-expressing yeast – validation compound set, multiplex, phenotypic, pilot screen (AID 588506;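 active = efflux inhibition above 0.42, the validation set average plus 4 SD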;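 also: Nile Red retained in cells so higher fluorescence means more efflux inhibition; 0 = negative control wells and 1 = enniatin B 25 µM full block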). Conditions: S. cerevisiae pump-expressing triplex, Nile Red efflux flow cytometry; at 10 µM; stronger effect = higher value; the pumps come from Candida albicans.
Experiment [14] concerns the target ATP-binding cassette sub-family B member 6 (Homo sapiens) (UniProt Q9NP58). Nature of the experiment: blockers of ABCB6-driven porphyrin uptake – K562-ABCB6 cells, flow cytometry, validation set, pilot screen (AID 588550;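 active = inhibition above the screen-wide mean plus 3 SD, about 51%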;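 also: 0% = DMSO wells and 100% = benzethonium chloride 70 µM positive control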). Conditions: K562-ABCB6 porphyrin accumulation, 1 h, at 10 µM, stronger effect = higher value.
The nature of experiment [15]: AML differentiation inducers, ER-HoxA9 marrow cells – cell-based, GFP/MAC1 double positive, flow cytometry, validation set, primary screen (AID 588685;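 active = differentiation response of at least 50%, scaled between solvent and reference control, from cells with both markers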;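 also: compound exposure lasts four days before antibody staining and flow analysis; 0% = DMSO wells and 100% = 5 µM fulvestrant positive control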). The settings on record: stronger effect = higher value, normalized: vehicle 0, fulvestrant 100.
Experiment [16] has as its target Beta-2 adrenergic receptor (Homo sapiens) (UniProt P07550). Nature of the experiment: agonist-induced loss of surface beta2AR – cell-based, FAP fluorogen, flow cytometry, validation set, pilot screen (AID 504459;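 active = percent response above 42, roughly 3 SD of non-fluorescent test compounds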;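 also: agonist-driven loss of surface beta2AR via internalization measured by FAP dye flow cytometry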). Conditions: Am2.2-beta2AR cells, at 10 µM, stronger effect = higher value.

The results in this text go back to PubChem BioAssay.

Inconclusive results are not listed. Activity calls are given as the source filed them.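 The calls were made as follows, unless noted: active = inhibition above 50%, about 3 SD of the validation set; inactive = the rest.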

Chain of Integrin beta-1 (Homo sapiens) + Integrin alpha-4 (Homo sapiens) (P05556 whole entry, looked up): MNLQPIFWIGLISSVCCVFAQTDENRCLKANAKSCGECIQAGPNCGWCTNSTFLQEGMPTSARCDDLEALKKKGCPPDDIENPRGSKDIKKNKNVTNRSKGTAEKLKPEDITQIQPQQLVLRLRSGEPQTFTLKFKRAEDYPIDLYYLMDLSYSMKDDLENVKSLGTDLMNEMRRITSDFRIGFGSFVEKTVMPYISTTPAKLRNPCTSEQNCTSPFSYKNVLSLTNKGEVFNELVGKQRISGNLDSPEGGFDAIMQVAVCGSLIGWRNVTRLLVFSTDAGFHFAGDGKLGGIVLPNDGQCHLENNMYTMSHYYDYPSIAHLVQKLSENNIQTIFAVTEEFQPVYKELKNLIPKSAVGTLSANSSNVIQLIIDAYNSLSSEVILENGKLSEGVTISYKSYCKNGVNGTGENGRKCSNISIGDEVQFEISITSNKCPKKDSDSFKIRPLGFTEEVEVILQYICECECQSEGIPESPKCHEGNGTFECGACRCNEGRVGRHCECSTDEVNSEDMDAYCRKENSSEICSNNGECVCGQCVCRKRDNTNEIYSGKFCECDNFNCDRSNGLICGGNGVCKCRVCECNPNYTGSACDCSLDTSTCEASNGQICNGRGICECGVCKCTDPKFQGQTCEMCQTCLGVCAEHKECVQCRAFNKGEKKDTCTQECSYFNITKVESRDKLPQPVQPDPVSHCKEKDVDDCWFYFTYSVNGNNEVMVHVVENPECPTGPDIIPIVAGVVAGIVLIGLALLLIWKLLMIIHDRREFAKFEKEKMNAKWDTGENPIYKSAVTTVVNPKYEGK
Chain of Integrin beta-1 (Homo sapiens) + Integrin alpha-4 (Homo sapiens) (P13612 whole entry, looked up): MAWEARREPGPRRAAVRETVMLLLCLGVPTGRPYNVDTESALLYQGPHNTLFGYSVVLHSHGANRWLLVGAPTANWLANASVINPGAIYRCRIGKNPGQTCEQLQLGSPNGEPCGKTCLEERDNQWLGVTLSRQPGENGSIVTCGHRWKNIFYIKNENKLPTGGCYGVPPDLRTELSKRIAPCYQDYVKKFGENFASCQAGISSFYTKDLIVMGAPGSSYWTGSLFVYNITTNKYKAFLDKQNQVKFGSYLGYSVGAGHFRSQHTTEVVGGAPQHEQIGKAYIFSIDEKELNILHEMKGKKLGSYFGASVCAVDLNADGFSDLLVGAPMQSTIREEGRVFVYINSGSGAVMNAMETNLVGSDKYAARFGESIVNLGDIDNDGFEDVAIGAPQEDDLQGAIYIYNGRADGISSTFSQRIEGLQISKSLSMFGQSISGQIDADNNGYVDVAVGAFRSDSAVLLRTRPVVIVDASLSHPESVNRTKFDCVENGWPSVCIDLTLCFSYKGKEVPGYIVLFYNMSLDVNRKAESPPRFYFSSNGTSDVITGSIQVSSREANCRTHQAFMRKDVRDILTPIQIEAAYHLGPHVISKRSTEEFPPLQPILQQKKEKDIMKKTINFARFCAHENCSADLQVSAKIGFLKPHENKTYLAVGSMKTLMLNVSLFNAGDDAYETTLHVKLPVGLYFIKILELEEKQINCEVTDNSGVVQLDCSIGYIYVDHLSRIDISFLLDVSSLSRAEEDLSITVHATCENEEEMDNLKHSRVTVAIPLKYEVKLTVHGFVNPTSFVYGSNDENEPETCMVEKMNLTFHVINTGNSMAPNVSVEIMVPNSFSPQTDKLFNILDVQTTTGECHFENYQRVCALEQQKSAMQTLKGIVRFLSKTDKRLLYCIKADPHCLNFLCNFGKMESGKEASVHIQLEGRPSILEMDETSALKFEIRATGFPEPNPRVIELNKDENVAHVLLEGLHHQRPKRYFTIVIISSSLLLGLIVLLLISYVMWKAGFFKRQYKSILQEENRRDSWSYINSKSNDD
Chain of Beta-adrenergic receptor kinase 1 (Homo sapiens) (P25098 whole entry, looked up): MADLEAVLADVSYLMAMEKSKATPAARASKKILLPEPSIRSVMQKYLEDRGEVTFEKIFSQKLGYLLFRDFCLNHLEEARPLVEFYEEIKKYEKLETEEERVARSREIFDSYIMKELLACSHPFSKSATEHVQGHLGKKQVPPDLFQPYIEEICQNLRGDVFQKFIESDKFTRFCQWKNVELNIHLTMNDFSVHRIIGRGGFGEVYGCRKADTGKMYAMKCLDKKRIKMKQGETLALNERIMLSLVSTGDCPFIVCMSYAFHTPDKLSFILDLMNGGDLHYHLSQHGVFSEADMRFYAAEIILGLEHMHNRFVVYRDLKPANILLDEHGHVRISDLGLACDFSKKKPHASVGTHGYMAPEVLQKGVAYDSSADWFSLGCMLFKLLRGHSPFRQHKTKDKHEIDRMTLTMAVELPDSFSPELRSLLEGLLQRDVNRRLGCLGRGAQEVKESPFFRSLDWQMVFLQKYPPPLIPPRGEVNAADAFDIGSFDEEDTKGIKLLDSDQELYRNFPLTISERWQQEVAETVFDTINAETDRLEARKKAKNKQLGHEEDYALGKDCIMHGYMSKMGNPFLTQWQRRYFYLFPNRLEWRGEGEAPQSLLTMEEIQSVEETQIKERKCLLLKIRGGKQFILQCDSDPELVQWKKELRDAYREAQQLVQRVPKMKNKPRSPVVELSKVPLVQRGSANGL
Chain of AP-2 complex subunit beta (Homo sapiens) (P63010 whole entry, looked up, the tested form may be a part, one chain of several): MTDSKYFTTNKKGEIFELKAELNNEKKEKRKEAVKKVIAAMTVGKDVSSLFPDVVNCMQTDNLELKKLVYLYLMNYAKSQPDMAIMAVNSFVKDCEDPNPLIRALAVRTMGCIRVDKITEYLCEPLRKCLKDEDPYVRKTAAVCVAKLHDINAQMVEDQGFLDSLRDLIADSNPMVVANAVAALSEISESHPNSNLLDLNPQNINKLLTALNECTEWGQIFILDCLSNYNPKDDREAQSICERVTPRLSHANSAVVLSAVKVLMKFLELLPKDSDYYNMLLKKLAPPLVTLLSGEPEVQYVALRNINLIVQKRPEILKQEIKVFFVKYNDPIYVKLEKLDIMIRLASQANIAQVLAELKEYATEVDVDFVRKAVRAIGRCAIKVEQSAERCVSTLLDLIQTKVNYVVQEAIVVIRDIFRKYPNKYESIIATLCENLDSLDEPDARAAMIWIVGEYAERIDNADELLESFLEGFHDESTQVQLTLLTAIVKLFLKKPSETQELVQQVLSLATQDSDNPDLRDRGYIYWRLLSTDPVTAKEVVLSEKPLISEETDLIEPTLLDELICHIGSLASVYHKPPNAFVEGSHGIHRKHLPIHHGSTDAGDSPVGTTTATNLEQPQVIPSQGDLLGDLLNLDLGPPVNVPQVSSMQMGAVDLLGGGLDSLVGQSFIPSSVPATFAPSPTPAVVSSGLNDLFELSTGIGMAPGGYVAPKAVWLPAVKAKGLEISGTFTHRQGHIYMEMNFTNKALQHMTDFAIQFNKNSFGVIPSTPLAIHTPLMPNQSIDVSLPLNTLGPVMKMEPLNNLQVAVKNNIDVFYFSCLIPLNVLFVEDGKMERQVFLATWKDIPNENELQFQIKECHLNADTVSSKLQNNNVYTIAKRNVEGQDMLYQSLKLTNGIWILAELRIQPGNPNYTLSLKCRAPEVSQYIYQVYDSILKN
Chain of ATP-binding cassette sub-family B member 6 (Homo sapiens) (Q9NP58 whole entry, looked up): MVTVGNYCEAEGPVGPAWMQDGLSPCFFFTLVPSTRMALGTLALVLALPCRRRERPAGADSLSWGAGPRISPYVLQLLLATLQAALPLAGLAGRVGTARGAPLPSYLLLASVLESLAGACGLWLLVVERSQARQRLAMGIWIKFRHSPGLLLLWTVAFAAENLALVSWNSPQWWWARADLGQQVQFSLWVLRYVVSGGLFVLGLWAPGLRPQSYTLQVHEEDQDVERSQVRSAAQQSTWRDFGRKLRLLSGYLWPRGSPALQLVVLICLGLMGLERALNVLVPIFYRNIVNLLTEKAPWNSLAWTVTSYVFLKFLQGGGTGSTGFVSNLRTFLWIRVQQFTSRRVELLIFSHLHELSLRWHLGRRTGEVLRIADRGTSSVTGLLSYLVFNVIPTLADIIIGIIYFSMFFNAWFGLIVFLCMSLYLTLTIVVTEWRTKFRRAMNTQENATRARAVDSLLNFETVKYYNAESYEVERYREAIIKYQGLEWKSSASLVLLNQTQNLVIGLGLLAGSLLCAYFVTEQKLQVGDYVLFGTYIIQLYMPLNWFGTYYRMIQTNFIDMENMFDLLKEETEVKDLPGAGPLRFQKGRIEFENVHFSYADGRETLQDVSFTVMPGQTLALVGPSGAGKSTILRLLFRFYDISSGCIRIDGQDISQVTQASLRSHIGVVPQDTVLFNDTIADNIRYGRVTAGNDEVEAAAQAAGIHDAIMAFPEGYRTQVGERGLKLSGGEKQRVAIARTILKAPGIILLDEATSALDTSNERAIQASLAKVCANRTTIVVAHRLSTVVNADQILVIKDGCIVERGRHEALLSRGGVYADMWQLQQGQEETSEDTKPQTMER
Chain of Beta-2 adrenergic receptor (Homo sapiens) (P07550 whole entry, looked up): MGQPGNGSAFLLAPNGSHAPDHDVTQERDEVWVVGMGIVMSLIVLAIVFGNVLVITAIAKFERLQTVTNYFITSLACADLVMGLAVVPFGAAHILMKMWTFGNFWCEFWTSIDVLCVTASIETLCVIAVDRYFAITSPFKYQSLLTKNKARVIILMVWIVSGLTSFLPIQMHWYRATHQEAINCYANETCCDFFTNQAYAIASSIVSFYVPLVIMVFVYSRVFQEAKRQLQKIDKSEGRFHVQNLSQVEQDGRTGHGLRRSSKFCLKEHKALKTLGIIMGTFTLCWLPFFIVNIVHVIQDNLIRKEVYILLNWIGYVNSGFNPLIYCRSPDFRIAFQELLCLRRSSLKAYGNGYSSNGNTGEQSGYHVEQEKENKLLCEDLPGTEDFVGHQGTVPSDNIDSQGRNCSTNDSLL

Consider `COc1cc(C2CC(=O)NC3=C2C(=O)CC(C)(C)C3)ccc1O` (centres undefined), for which the percent of DMSO control GFP in experiment [1] is 99.6% (inactive). Also, the values for the GFP response vs DMSO in experiment [2] and in experiment [4] were 99.9% (inactive) and 100% (inactive), respectively. Moreover, in experiment [3], the percent response of DMSO control was 105% (inactive). Besides, the GFP response, % of DMSO in experiment [5] is 103% (inactive). In experiment [6], this compound showed a double positive events of 61.3%. Further, the vesicle binding response in experiment [6] is 141% (inactive). Further, the figures for the inhibition in experiment [7], in experiment [10] and in [14] were 11.9% (inactive), 22.3% (inactive) and 4% (inactive), respectively. For the same compound, the superoxide response (% of plate) in [8] is 98.7% (inactive). In experiment [9], the aptamer binding inhibition was 4% (inactive). Further, the response in experiment [11] was -2.29% (inactive). The binding (% of control) in experiment [12] was 96.5% (inactive). The efflux inhibition (fraction of control) in experiment [13] was -0.09 (inactive). Moreover, the differentiation response in experiment [15] is 0% (inactive).

`Cc1ccc(C(CC(=O)NCc2ccco2)c2ccc(OC(C)C)cc2)cc1` (centres undefined): the percent of DMSO control GFP in experiment [1] was 99.8% (inactive). The GFP response vs DMSO in [2] is 106% (inactive); in experiment [4], 103% (inactive). Further, in [3], the percent response of DMSO control is 96.9% (inactive). Besides, the GFP response, % of DMSO in [5] was 96.9% (inactive). In experiment [6], this compound displayed a double positive events of 60.4%. Besides, the vesicle binding response in experiment [6] was 165% (inactive). Moreover, the figures for the inhibition in experiment [7], in experiment [10] and in [14] were -138% (inactive), 37.9% (inactive) and 12% (inactive), respectively. The superoxide response (% of plate) in experiment [8] is 103% (inactive). The aptamer binding inhibition in experiment [9] was 2% (inactive). For the same compound, in experiment [11], the response was -2.51% (inactive). Further, the binding (% of control) in experiment [12] is 97.7% (inactive). Also, the efflux inhibition (fraction of control) in [13] was 0.67 (active). Further, in experiment [15], the differentiation response was -6.66% (inactive).

For the compound `CC1(C)NC(C(=O)O)Cc2c1[nH]c1ccccc21` (centres undefined), the percent of DMSO control GFP in [1] was 112% (inactive). In addition, the GFP response vs DMSO in [2] was 106% (inactive); in experiment [4] it was 98.4% (inactive). For the same compound, in [3], the percent response of DMSO control was 109% (inactive). The GFP response, % of DMSO in experiment [5] was 105% (inactive). In [6], the double positive events came out at 62.5%. Moreover, the vesicle binding response in experiment [6] is 175% (inactive). Also, the inhibition in experiment [7] was 5.36% (inactive); in experiment [10], 14.4% (inactive); in experiment [14], 8% (inactive). The superoxide response (% of plate) in [8] is 97.5% (inactive). Further, the aptamer binding inhibition in experiment [9] is 1% (inactive). Besides, in [11], the response is -1.17% (inactive). Moreover, the binding (% of control) in [12] was 112% (inactive). Besides, the efflux inhibition (fraction of control) in experiment [13] was 0.1 (inactive). Also, the differentiation response in [15] was -16.4% (inactive).

With `CCOC(=O)[C@H](CCc1ccccc1)N[C@@H](C)C(=O)N1CCC[C@H]1C(=O)O`, in experiment [1], the percent of DMSO control GFP is 102% (inactive). Besides, the values for the GFP response vs DMSO in experiment [2] and in [4] were 98.3% (inactive) and 98.6% (inactive), respectively. Also, the percent response of DMSO control in [3] is 93.1% (inactive). Besides, the GFP response, % of DMSO in [5] is 96.4% (inactive). The compound also returned a double positive events in experiment [6] of 64.3%. In experiment [6], the vesicle binding response is 171% (inactive). Further, the inhibition is -5.64% (inactive) in experiment [7], 61% (active) in experiment [10] and 3% (inactive) in experiment [14]. The aptamer binding inhibition in experiment [9] is 13% (inactive). Besides, the response in experiment [16] is -2.62% (inactive); in [11], -5.12% (inactive). Besides, the binding (% of control) in [12] was 95.3% (inactive). In experiment [13], the efflux inhibition (fraction of control) was 0.46 (active). Besides, the differentiation response in [15] is 25.7% (inactive).

Take `C=C(C)COc1ccc(-c2n[nH]c(C)c2-c2ccc(OC)cc2)c(O)c1`: in experiment [1], the percent of DMSO control GFP was 105% (inactive). In addition, the values for the GFP response vs DMSO in [2] and in [4] were 111% (inactive) and 112% (inactive), respectively. Moreover, the percent response of DMSO control in experiment [3] is 95.9% (inactive). The GFP response, % of DMSO in experiment [5] is 87.7% (inactive). In experiment [6], this compound yielded a double positive events of 58.9%. In addition, in experiment [6], the vesicle binding response was 175% (inactive). Moreover, the inhibition was -9.57% (inactive) in experiment [7] and 10% (inactive) in [14]. For the same compound, the superoxide response (% of plate) in experiment [8] is 101% (inactive). In addition, the aptamer binding inhibition in [9] is -3% (inactive). Besides, the response in experiment [11] is -1.12% (inactive). The binding (% of control) in [12] is 107% (inactive). Besides, the efflux inhibition (fraction of control) in experiment [13] is 0.75 (active). Moreover, the differentiation response in experiment [15] was -9.89% (inactive).

A word on the inhibition: it is the relative decrease from the control value, in per cent.
